The structures appear in SMILES notation. The panel holds about 83,000 compounds, 20% with a hit somewhere; the sample as a whole holds those more often.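 Note: values are percent growth. 100 is the growth of untreated cells, values between 100 and 0 indicate rising inhibition; between -100 and 0 indicates cell death.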 Active and inactive are the calls of the source. How the source made its calls: active means growth percent below 10; inactive means the rest.

Here are results for 40 molecules from PubChem BioAssay (NCI).

In the first assay the test system is SNB-75 CNS. Description: NCI-60 one-dose screen, 48 h (100 = growth as untreated, 0 = no growth, -100 = all killed). The note with it: 10 µM unless noted.
`CC/C(=C(/c1ccc(Cl)cc1)c1ccc(OCCN2CCCC2)cc1)c1ccc(OC)cc1`: the growth was 103% (inactive).
With `c1cc2[nH]ncc2cc1-c1nc2ccc3[nH]ncc3c2c2c1CCCC2`, the growth is -3.31% (active).
Still for that read-out and setting: next, `O=C(/C=C/c1ccc(Cl)cc1)c1cccc(Nc2nc(Nc3ccccc3)nc(Nc3ccccc3)n2)c1`: 71.9% (inactive); `N#Cc1nc(-c2ccccc2)oc1S(=O)(=O)N1CCOCC1`: 94.4% (inactive).
Turning to `O=C1Nc2ccccc2/C1=C\c1nc(-c2ccccc2)n2ccccc12`, the growth was 79.6% (inactive).
On the same count and under the same terms, under `O=C(COc1ccc(-c2nc3ccccc3[nH]2)cc1)N=Nc1c(O)[nH]c2ccc(Cl)cc12` stands 103% (inactive); under `COc1ccc(NC(=O)c2sc3nc(C)c(C(=O)/C=C/c4cccc(OC)c4)cc3c2N)cc1`, 11.2% (inactive).
Still for that read-out and setting: under `COc1cnc2c(c1)C(=O)c1c-2n(CCCNCCO)c(=O)c2ccncc12` stands 12.1% (inactive); under `O=C(Nc1nc2ccc(F)cc2s1)c1cccnc1Nc1ccc(Cl)cc1`, 62.2% (inactive).
On the same count and under the same terms, next, `N#CC1C=CN(CC(N)=O)c2ccc3cccnc3c21` (stereo not given): 87.2% (inactive).
As for `COc1ccc(-c2nc3c(c(-c4ccccc4)nn3-c3ccccc3)c(-c3ccc(N4CCN(C)CC4)cc3)c2C#N)cc1`, the growth was 106% (inactive).
On the same count and under the same terms, under `Cn1c(=O)c2[nH]c(N/N=C/c3ccccc3Br)nc2n(C)c1=O` stands 97.6% (inactive).
With `O=C(Nc1ccc(NC(=O)c2cc(=O)[nH]c3ccccc23)cc1)Nc1cccc(C(F)(F)F)c1`, the growth was 58.5% (inactive).
On the same count and under the same terms, next, `O=C1C(Cl)=C(Oc2ccccc2)C(=O)c2ccccc21`: 73.1% (inactive); `CC(C)OC(=O)c1ccc2[nH]c(O)c(C(=Nc3ccc(N(C)C(=O)CN4CCN(C)CC4)cc3)c3ccccc3)c2c1`: -98.1% (active); `O=C1C(Cl)=C(Nc2ccc(O)cc2)C(=O)N1Cc1ccc(Cl)cc1`: 59% (inactive).
As to `COc1cc(OC)c2sc(-c3ccc(-n4cncc4-c4ccc(OC)c(OC)c4)cc3)nc2c1`, the growth is 87.1% (inactive).
Same read-out and setting: under `CCN(CC)C(=S)SC(SC(=S)N(CC)CC)C(=O)c1nnn(-c2ccc([N+](=O)[O-])cc2)c1C` stands 107% (inactive); under `COc1cccc(CNc2ncnc3c2ncn3C2OC(CO)C(O)C2O)c1O` (stereo not given), -12.4% (active).
Consider `CC(C)c1ccc(COCc2cc(CN3CCCC3)c(O)c3ncccc23)cc1`, for which the growth was 25.9% (inactive).
The same measure, in the same setting: under `O=C(NCc1ccccc1)Nc1ccccc1CNc1nc(Nc2ccc(OCCN3CCCC3)cc2)ncc1Cl` stands 82.4% (inactive).
Regarding `Cc1ccc(-n2c(=S)[nH]c3sc4c(c3c2=O)CCC(=O)C4)cc1`, the growth is 28.1% (inactive).
For the molecule `Oc1c(Cl)cc(Cl)cc1/C=N/Nc1nnc(N/N=C/c2cc(Cl)cc(Cl)c2O)c2ccccc12`, the growth is 13% (inactive).
Same read-out and setting: under `CCCCCCC1(C)NCCO1` (stereo not given) stands 97% (inactive); under `Clc1ccc2c(c1)N(c1ncnc3ccc(-c4cnc5[nH]ncc5c4)cc13)CC2`, -16.8% (active); under `COC(=O)c1cc(-c2ccc(S(C)(=O)=O)cc2)[nH]c1N/N=C/c1c(Cl)cccc1Cl`, 10.1% (inactive).
On the same count and under the same terms, next, `C=CCn1c(SCC(=O)Nc2ccc(C(=O)/C=C/c3ccc(Cl)cc3)cc2)nnc1-c1cc(-c2ccc(S(N)(=O)=O)cc2)nc2ccccc12`: 56% (inactive); `Cc1cc2c(O)c(-c3cc(Cl)ccc3Cl)c3sc(=O)oc3c2cc1C`: 61.2% (inactive); `CC(=O)N(N=Nc1ccccc1)c1cccc2ccccc12`: 129% (inactive).
The same measure, in the same setting: under `Cc1ccc(-c2nc3nc(-c4ccc(F)cc4)nc(N4CCNCC4)c3o2)cc1` stands -2.57% (active); under `O=c1oc2ccc([N+](=O)[O-])cc2cc1Br`, 86.6% (inactive); under `COc1ccc2nc(NC(=O)CSc3nnc4n3S(=O)(=O)c3ccccc3N4C)sc2c1`, 93.5% (inactive).
Consider `Cc1ccc(-c2nn(-c3ccccc3)cc2C=C2C(=O)ON=C2C(C)C)cc1`, for which the growth was 70.3% (inactive).
Take `Cc1cccc(N2CCN(CC(O)COc3ccc(Cl)cc3)CC2)c1` (stereo not given): the growth was 104% (inactive).
Regarding `Cc1nc2c(=O)[nH]c(SCC(=O)Nc3cccc(F)c3)nc2[nH]c1=O`, the growth was 93.6% (inactive).
In the case of `CN(C)c1ccc(/C=C/C(=O)c2ccc(-n3cc(CN4CCN(c5cc6c(cc5F)c(=O)c(C(=O)O)cn6C5CC5)CC4)nn3)cc2)cc1`, the growth was 68.1% (inactive).
Same read-out and setting: under `COc1cc2c(c(OC)c1OC)-c1ccc(OC)c(=O)cc1[C@@H](NC(=O)CCl)CC2` stands 78.9% (inactive); under `O=C(Nc1cccnc1Nc1ccc(F)cc1)c1cn(Cc2cccc(Oc3ccccc3)c2)nn1`, 65.6% (inactive).
With `COc1ccc(-c2ccc3cnc4sc(-c5ccc(OC)cc5)nc4c3n2)cc1`, the growth is 85.8% (inactive).
The same measure, in the same setting: under `CN1CCN(c2ccc(NC(=O)c3cncnc3Nc3ccc(OCc4ccccn4)c(Cl)c3)cc2)CC1` stands 59.8% (inactive).

Another assay concerns SNB-19 CNS. Described as above. Conditions: 10 µM unless noted.
Regarding `CC/C(=C(/c1ccc(Cl)cc1)c1ccc(OCCN2CCCC2)cc1)c1ccc(OC)cc1`, the growth was 80.1% (inactive).
Same read-out and setting: next, `c1cc2[nH]ncc2cc1-c1nc2ccc3[nH]ncc3c2c2c1CCCC2`: 24.3% (inactive).
On the same count and under the same terms, next, `O=C(/C=C/c1ccc(Cl)cc1)c1cccc(Nc2nc(Nc3ccccc3)nc(Nc3ccccc3)n2)c1`: 111% (inactive); `N#Cc1nc(-c2ccccc2)oc1S(=O)(=O)N1CCOCC1`: 91.7% (inactive); `O=C1Nc2ccccc2/C1=C\c1nc(-c2ccccc2)n2ccccc12`: 103% (inactive).
For `O=C(COc1ccc(-c2nc3ccccc3[nH]2)cc1)N=Nc1c(O)[nH]c2ccc(Cl)cc12`, the growth is 56.5% (inactive).
On the same count and under the same terms, next, `COc1ccc(NC(=O)c2sc3nc(C)c(C(=O)/C=C/c4cccc(OC)c4)cc3c2N)cc1`: 8.88% (active); `COc1cnc2c(c1)C(=O)c1c-2n(CCCNCCO)c(=O)c2ccncc12`: 7.52% (active).
For the molecule `O=C(Nc1nc2ccc(F)cc2s1)c1cccnc1Nc1ccc(Cl)cc1`, the growth is 26.4% (inactive).
Still for that read-out and setting: next, `N#CC1C=CN(CC(N)=O)c2ccc3cccnc3c21` (stereo not given): 96.1% (inactive); `COc1ccc(-c2nc3c(c(-c4ccccc4)nn3-c3ccccc3)c(-c3ccc(N4CCN(C)CC4)cc3)c2C#N)cc1`: 95.2% (inactive); `Cn1c(=O)c2[nH]c(N/N=C/c3ccccc3Br)nc2n(C)c1=O`: 109% (inactive).
The same measure, in the same setting: next, `O=C(Nc1ccc(NC(=O)c2cc(=O)[nH]c3ccccc23)cc1)Nc1cccc(C(F)(F)F)c1`: 23.8% (inactive).
Still for that read-out and setting: next, `O=C1C(Cl)=C(Oc2ccccc2)C(=O)c2ccccc21`: 58.4% (inactive).
As for `CC(C)OC(=O)c1ccc2[nH]c(O)c(C(=Nc3ccc(N(C)C(=O)CN4CCN(C)CC4)cc3)c3ccccc3)c2c1`, the growth was 1.52% (active).
`O=C1C(Cl)=C(Nc2ccc(O)cc2)C(=O)N1Cc1ccc(Cl)cc1`: the growth is 69.5% (inactive).
Still for that read-out and setting: next, `COc1cc(OC)c2sc(-c3ccc(-n4cncc4-c4ccc(OC)c(OC)c4)cc3)nc2c1`: 67.1% (inactive); `CCN(CC)C(=S)SC(SC(=S)N(CC)CC)C(=O)c1nnn(-c2ccc([N+](=O)[O-])cc2)c1C`: 90.8% (inactive); `COc1cccc(CNc2ncnc3c2ncn3C2OC(CO)C(O)C2O)c1O` (stereo not given): 31.2% (inactive).
Take `CC(C)c1ccc(COCc2cc(CN3CCCC3)c(O)c3ncccc23)cc1`: the growth is 17.3% (inactive).
As to `O=C(NCc1ccccc1)Nc1ccccc1CNc1nc(Nc2ccc(OCCN3CCCC3)cc2)ncc1Cl`, the growth was 94.3% (inactive).
Same read-out and setting: next, `Cc1ccc(-n2c(=S)[nH]c3sc4c(c3c2=O)CCC(=O)C4)cc1`: 30.9% (inactive); `Oc1c(Cl)cc(Cl)cc1/C=N/Nc1nnc(N/N=C/c2cc(Cl)cc(Cl)c2O)c2ccccc12`: 12.8% (inactive).
`CCCCCCC1(C)NCCO1` (stereo not given): the growth is 94.9% (inactive).
Same read-out and setting: next, `Clc1ccc2c(c1)N(c1ncnc3ccc(-c4cnc5[nH]ncc5c4)cc13)CC2`: 42.8% (inactive); `COC(=O)c1cc(-c2ccc(S(C)(=O)=O)cc2)[nH]c1N/N=C/c1c(Cl)cccc1Cl`: 22.8% (inactive); `C=CCn1c(SCC(=O)Nc2ccc(C(=O)/C=C/c3ccc(Cl)cc3)cc2)nnc1-c1cc(-c2ccc(S(N)(=O)=O)cc2)nc2ccccc12`: 81.4% (inactive).
The same measure, in the same setting: next, `Cc1cc2c(O)c(-c3cc(Cl)ccc3Cl)c3sc(=O)oc3c2cc1C`: 77.6% (inactive); `CC(=O)N(N=Nc1ccccc1)c1cccc2ccccc12`: 106% (inactive); `Cc1ccc(-c2nc3nc(-c4ccc(F)cc4)nc(N4CCNCC4)c3o2)cc1`: 40.5% (inactive).
As to `O=c1oc2ccc([N+](=O)[O-])cc2cc1Br`, the growth was 108% (inactive).
Still for that read-out and setting: next, `COc1ccc2nc(NC(=O)CSc3nnc4n3S(=O)(=O)c3ccccc3N4C)sc2c1`: 112% (inactive).
As to `Cc1ccc(-c2nn(-c3ccccc3)cc2C=C2C(=O)ON=C2C(C)C)cc1`, the growth was 78.4% (inactive).
The same measure, in the same setting: under `Cc1cccc(N2CCN(CC(O)COc3ccc(Cl)cc3)CC2)c1` (stereo not given) stands 98.3% (inactive).
On to `Cc1nc2c(=O)[nH]c(SCC(=O)Nc3cccc(F)c3)nc2[nH]c1=O`, for which the growth is 102% (inactive).
The same measure, in the same setting: under `CN(C)c1ccc(/C=C/C(=O)c2ccc(-n3cc(CN4CCN(c5cc6c(cc5F)c(=O)c(C(=O)O)cn6C5CC5)CC4)nn3)cc2)cc1` stands 31.6% (inactive).
On to `COc1cc2c(c(OC)c1OC)-c1ccc(OC)c(=O)cc1[C@@H](NC(=O)CCl)CC2`, for which the growth was 39.1% (inactive).
Consider `O=C(Nc1cccnc1Nc1ccc(F)cc1)c1cn(Cc2cccc(Oc3ccccc3)c2)nn1`, for which the growth is 67.8% (inactive).
With `COc1ccc(-c2ccc3cnc4sc(-c5ccc(OC)cc5)nc4c3n2)cc1`, the growth was 98.4% (inactive).
Still for that read-out and setting: under `CN1CCN(c2ccc(NC(=O)c3cncnc3Nc3ccc(OCc4ccccn4)c(Cl)c3)cc2)CC1` stands 69.6% (inactive).
